Experimental findings from PubChem BioAssay AID540333 (Southern Research Specialized Biocontainment Screening …, 2011) are described below.

In all, about 10,000 compounds went through this assay and about 320 (3.2%) were called active. For the sample, actives were picked, then their nearest neighbours and some compounds at random. Unmarked numbers belong to inactive results. Cut-off read from the data, not from the text of the source: active = CPE inhibition mostly above about 9.1% (no sharp cut-off); inactive = mostly below about 7.2%.

A short description of this assay: Dengue virus cytopathic effect inhibitors, cell-based, CPE readout, HTS (AID 540333). Particulars: Dengue virus CPE inhibition in host cells, at 20 µM; active compounds read high. (In general: Protection from cytopathic effect is a common read-out in antiviral testing.)
In the case of `CCCn1c(C(C)Nc2nc(-c3ccc(Cl)c([N+](=O)[O-])c3)cs2)nc2ccccc21` (centres undefined), the CPE inhibition is 29.9% (active).
Next, `COc1cccc(NC(=O)CCC(=O)Nc2cccc(OC)c2)c1`: 0.18%.
The entry for `COc1cc(C(=O)NC(=S)NC(C)C)cc(OC)c1OC` is “inactive”; for `COCCNC(=O)c1onc(CSc2ccc(F)c(F)c2)c1C(=O)NCCOC` it is “inactive”.
The figure for `Fc1ccc2nc(Nc3nc4c(F)cc(F)cc4s3)sc2c1` is 1.16%; for `COc1ccc(C(=O)NCc2nnc(SCC(=O)N3CCc4ccccc43)n2Cc2ccccc2)cc1` it is “inactive”.
On to `Cc1cccc(OCCC(=O)Nc2ccc(C)c(S(=O)(=O)N3CCCCC3)c2)c1`, for which the CPE inhibition was 16.7% (active).
Turning to `Fc1ccc(CSc2ncnc3scc(-c4ccccc4)c23)cc1`, the CPE inhibition was 1.17%.
As for `O=C(Nc1nc(-c2ccc(Oc3ccccc3)cc2)cs1)C1=COCCO1`, the CPE inhibition is 10.7% (active).
Next, `COc1ccc(Cl)cc1NC(=O)CNc1ccccc1F`: 0.95%; `Cc1cccc(C)c1NC1=C(Cl)C(=O)OC1OC(C)C` (centres undefined): “inactive”.
The figure for `COc1ccc(NS(=O)(=O)c2cccc(NC(=O)CCC(=O)c3ccc(Cl)cc3)c2)cc1` is 17.3% (active); for `COC(=O)[C@@]12CCCCN1[C@H](c1ccc(-c3ccccc3)cc1)[C@H]1C(=O)N(C)C(=O)[C@H]12` it is 3.82%; for `CN(C)S(=O)(=O)n1cnc([C@@H]2[C@H]3C(=O)OC[C@@H]3C[C@@]23N=CN(Cc2ccccc2)C3=O)c1` it is 0.215%.
For `CCn1c(O)c(N=NC(=O)c2ccc(CSc3nncn3C)cc2)c2ccccc21`, the CPE inhibition result was “inactive”.
Next, `Cc1ccc(S(=O)(=O)N2CCC(=O)N(CCOCc3ccccc3)CC2)cc1`: 0.27%; `Cc1cc(C(=O)N2CCN(c3ccc([N+](=O)[O-])cc3)CC2)no1`: “inactive”; `CN(C)c1ccc(NS(=O)(=O)c2ccc(Cl)cc2)cc1`: 0.45%.
In the case of `COc1ccc(C2CC(c3ccccc3)=NN2C(=O)COC(=O)C2CC2)cc1` (centres undefined), the CPE inhibition is 1.49%.
Regarding `O=C(CCc1nc2ccccc2c(=O)[nH]1)OCC(=O)c1ccc(C2CCCCC2)cc1`, the CPE inhibition was 1.97%.
Take `CCCCNC(=O)c1cccc2c(=O)c(C)c(-c3ccccc3)oc12`: the CPE inhibition entry is “inactive”.
With `CCOC(=O)c1c(C)[nH]c(C=O)c1Cc1cccc(Cl)c1`, the CPE inhibition is 14.8% (active).
The figure for `C[C@@H](NC(=O)c1ncn(Cc2ccccc2)c1C(=O)N[C@H](C)c1ccccc1)c1ccccc1` is 13.8% (active); for `CNC(=S)N(Cc1cccs1)Cc1cc2cc(OC)c(OC)cc2[nH]c1=O` it is “inactive”; for `CCN(CC)S(=O)(=O)c1cc(NC(=O)COc2ccc(C#N)cc2OC)ccc1C` it is “inactive”.
As to `CCC(=O)N1N=C(c2ccc(C)o2)CC1c1ccc(Br)cc1` (centres undefined), the CPE inhibition entry was “inactive”.
As for `COC(=O)c1sc2nc(C)cc(-c3ccccc3)c2c1N`, the CPE inhibition result was “inactive”.
As for `Cc1ccc(Nc2ccc(C(=O)NCCc3ccccc3)cn2)cc1`, the CPE inhibition was 0.525%.
Take `O=C(O)CCN1CC2([N+](=O)[O-])C=CC(=O)C([N+](=O)[O-])(C1)C2CC(=O)c1ccccc1` (centres undefined): the CPE inhibition is 0.01%.
Next, `CC(CCc1ccccc1)N1CCN(Cc2ccccc2)CC1` (centres undefined): “inactive”; `O=C(Nc1ccc(-c2nc3ccccc3[nH]2)cc1)c1ccccc1NS(=O)(=O)c1ccc(F)cc1`: 0.325%; `O=C1c2ccccc2S(=O)(=O)c2cc(C(=O)N3CCN(c4ncccn4)CC3)ccc21`: 0.735%.
Next, `NS(=O)(=O)c1ccc(CCNC(=O)c2cc(-c3ccccc3)nc3ccccc23)cc1`: “inactive”; `COc1ccc(-n2c(CNc3ccc(C)cc3)nnc2SCc2ccccc2)cc1`: 13.1% (active).
In the case of `Cc1ccccc1C(=O)Nc1c2c(nc3ccccc13)CCCC2`, the CPE inhibition result was “inactive”.
Next, `CCOc1ccc(-c2cn(-c3cccc(SC)c3)c(=O)[nH]2)cc1`: 0.42%.
Consider `O=C(CN1CCN(C(=S)NC2CCCC2)CC1)Nc1ccc(Oc2ccccc2)cc1`, for which the CPE inhibition is 12.1% (active).
The figure for `N#CC(C#N)=Cc1ccc(-c2ccc(S(=O)(=O)N=C(N)N)cc2)o1` is 0.46%; for `O=C(Nc1nc2ccccc2s1)c1ccc(N2CCCCC2)c([N+](=O)[O-])c1` it is 2.82%; for `COC(=O)c1c(NC(C)=O)sc2c1CCCCC2` it is 0.285%.
In the case of `Cc1ccc(C)c(NC(=O)CSc2nnc(-c3n[nH]c4ccccc34)o2)c1`, the CPE inhibition was 0.235%.
As for `O=C(Nc1ccc(Cl)c([N+](=O)[O-])c1)c1ccncc1`, the CPE inhibition was 0.365%.
Next, `O=C(Nc1nnc(C2CC2)s1)c1cc([N+](=O)[O-])ccc1N1CCCCC1`: “inactive”.
As to `S=C(NCC1CCCO1)Nc1ccc(Cl)cc1` (centres undefined), the CPE inhibition is 0.15%.
Take `COc1ccc(C(=O)N[C@H](C(=O)Nc2nc3c(s2)CCCC3)C(C)C)cc1`: the CPE inhibition is 18.9% (active).
For the molecule `O=c1[nH]cnc2c1c(-c1ccccc1)cn2-c1ccc(Br)cc1`, the CPE inhibition was 11.8% (active).
Next, `COc1ccc(C2=NN(C(=O)/C=C/c3ccccc3)C(c3ccccc3)C2)c(OC(C)=O)c1` (centres undefined): 8.13%; `COc1cc(NC(=O)COC(=O)/C=C/c2ccccc2Cl)cc(OC)c1`: 22.1% (active); `COC(=O)c1ccc2nc(Nc3nc4ccc(F)cc4s3)sc2c1`: 1.64%.
As for `Cc1ccc(NC(=O)OCCN2CCN(S(=O)(=O)c3ccc(C)cc3)CCC2=O)cc1`, the CPE inhibition is 0.55%.
With `Cc1ccc(NC(=O)C(OC(=O)c2ccc(NC(N)=O)cc2)c2ccccc2)cc1Cl` (centres undefined), the CPE inhibition was 15.2% (active).
Next, `CCN1CCCC1CN(Cc1cc2ccc(C)cc2[nH]c1=O)C(=S)Nc1ccccc1OC` (centres undefined): “inactive”; `COc1ccc(CC(=O)NNc2ncnc3c2cnn3C)cc1`: “inactive”.
The entry for `Cn1cnnc1SCC(=O)Nc1cc(S(=O)(=O)N2CCCCCC2)ccc1Cl` is “inactive”; for `Clc1ccc(CNCc2cccs2)c(Cl)c1` it is 0.01%; for `CCCn1c(SC(C(=O)Nc2cccc(OC)c2)c2ccccc2)nc2ccccc2c1=O` (centres undefined) it is 0.175%.
Next, `CC(Sc1ncnc2ccccc12)C(=O)Nc1ccc2c(c1)OCCO2` (centres undefined): 12.4% (active); `O=C(c1cccc(S(=O)(=O)N2CCc3ccccc3C2)c1)N1CCN(c2ccccc2)CC1`: 3%; `COc1cccc(SCc2noc(C(=O)NCCCN3CCOCC3)c2C(=O)NCCCN2CCOCC2)c1`: 0.255%.
